What all share (type): functional
The test system of experiment [1] is Plasmodium falciparum. The experiment in a line: GSK_TCMDC: Inhibition of Plasmodium falciparum 3D7 in whole red blood cells, using parasite LDH activity as an index of growth. Test compounds present at 2uM.
The subject of experiment [2] is Plasmodium falciparum. The experiment in a line: GSK_TCMDC: Inhibition of Plasmodium falciparum Dd2 in whole red blood cells, using parasite LDH activity as an index of growth. Test compounds present at 2uM.
The test system of a further experiment is HepG2. The experiment in a line: GSK_TCMDC: Percent inhibition of human HepG2 cell line. Test compounds present at 10uM.

Each structure is given as a SMILES string.

For orientation: Inhibition means how much of the control response was suppressed. A lower Inhibition goes with little suppression.

On to `Cc1cc(NC(=O)c2ccco2)ccc1OC1CCN(Cc2ccc(F)cc2)C1.O=C(O)C(F)(F)F` (stereo not drawn), for which the Inhibition in the experiment with Plasmodium falciparum [1] was found to be 96%; in the experiment on Plasmodium falciparum [2] it was 92%; in the experiment on HepG2, 5%.

Turning to `COc1ccccc1CNc1ncc(-c2ccsc2)c(-c2nccs2)n1`, the Inhibition with Plasmodium falciparum [1] stood at 91%; in the experiment with Plasmodium falciparum [2] it was 84%; with HepG2 it was 14%.

Turning to `CCOc1ccc2nc3cc(NC(=O)c4ccco4)ccc3c(N)c2c1`, the Inhibition worked out at 100% in the experiment on Plasmodium falciparum [1], 56% with Plasmodium falciparum [2] and 36% in the experiment on HepG2.

In the case of `Cc1cccc(CN2CCC(Oc3ccc(NC(=O)c4cccs4)cc3Cl)CC2)n1.O=C(O)C(F)(F)F`, the Inhibition in the experiment on Plasmodium falciparum [1] is listed as 86%; in the experiment with Plasmodium falciparum [2], 88%; in the experiment with HepG2 it was 27%.

Turning to `O=C(/C=C/c1ccc(Cl)cc1Cl)NCCCCCN1CCC(c2c[nH]c3ccccc23)CC1`, the Inhibition in the experiment with Plasmodium falciparum [1] turned out to be 99%; in the experiment on Plasmodium falciparum [2], 9%; in the experiment with HepG2 it was 95%.

Take `CC(=O)Nc1ncc(C(=O)Nc2cccc(-c3ccc(-c4nc5cc(C(F)(F)F)ccc5[nH]4)cc3)c2)s1`: the Inhibition in the experiment on Plasmodium falciparum [1] was found to be 100%; in the experiment with Plasmodium falciparum [2], 94%; in the experiment with HepG2 it was 83%.

Regarding `COc1cc2c(cc1S(=O)(=O)c1ccc(OCc3ccc(Cl)cc3)cc1)CCN(Cc1ccc(NC(C)=O)s1)CC2`, the values for the Inhibition in the experiment on Plasmodium falciparum [1], with Plasmodium falciparum [2] and with HepG2 were 89%, 0% and 3%, respectively.

Regarding `Cc1ccc(-n2c(Cc3cccc4ccccc34)nnc2SCCC#N)c(C)c1`, the Inhibition was 95% in the experiment on Plasmodium falciparum [1], 98% in the experiment with Plasmodium falciparum [2] and 0% in the experiment on HepG2.

Turning to `Cc1cnn(-c2cccc(C(=O)NC3CCC(CCN4CCc5ccc(C#N)cc5CC4)CC3)c2)c1.Cl` (stereo not drawn), the Inhibition with Plasmodium falciparum [1] is listed as 94%; in the experiment on Plasmodium falciparum [2] it was 48%; in the experiment with HepG2 it was 24%.

Regarding `O=C(/C=C/c1ccc(Cl)cc1)NCCCCCN1CCC(C(=O)Nc2ccc(Cl)cc2)CC1`, the results for the Inhibition in the experiment with Plasmodium falciparum [1], with Plasmodium falciparum [2] and in the experiment with HepG2 were 99%, 0% and 27%, respectively.

On to `O=C(Nc1ccc(Oc2ccccc2)cc1)N(Cc1ccc(-c2cccc(CN3CCNCC3)c2)cc1)C1CCN(Cc2ccccc2)CC1.O=C(O)C(F)(F)F`, for which the Inhibition was determined as 93% in the experiment with Plasmodium falciparum [1], 53% in the experiment with Plasmodium falciparum [2] and 10% with HepG2.

Source of the values: ChEMBL document CHEMBL1157539, “Thousands of chemical starting points for antimalarial lead identification” (Nature, 2010).
